# Pf Dd2 growth: P. falciparum Dd2 growth inhibitors, primary screen, SYBR Green fluorescence, single dose replicates; 72 h; hits give low values; activity change, % at 10 µM; actives 2.3% (n = 94,000); AID 1159554, 2015; in the data active = activity change below about -80%; inconclusive = no clear call, values can overlap the other calls
# T cruzi growth-1: T. cruzi intracellular proliferation inhibitors, primary screen, cell-based, beta-gal Tulahuen parasites, NIH3T3 host, luminescence. T. cruzi beta-gal in NIH3T3, GalScreen luminescence, 90 h. inhibition, % at 8.34 µM. actives 5.9% (n = 77,000);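 active = mean inhibition above about 93%, with at least 55% of replicates each passing it, limit read from the data, passing the limit was not always enough; inconclusive = only one of those two conditions holds; inactive = neither condition holds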
# C diff growth: C. difficile growth inhibitors, primary screen, HTS. Clostridium difficile clinical isolate growth, OD600, 24 h; hits give low values. AID 1259249, 2017. growth activity, negative = inhibition, % at 16 µg/mL (by protocol). actives 0.25% (n = 86,000);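 active = mean growth activity at or below -80% and every replicate also at or below -80%; inconclusive = mean at or below -80% but some replicate above -80%; inactive = mean growth activity above -80%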;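 also: 0% = DMSO wells and -100% = levofloxacin 16 µg/mL wells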
# T cruzi growth-2: T. cruzi intracellular proliferation inhibitors, confirmation, cell-based, NIH3T3 host, beta-gal parasite, luminescence, cherry-pick | shares compounds with T cruzi growth-1 | T. cruzi beta-gal in NIH3T3, GalScreen luminescence, 90 h | inhibition, % at 8.35 µM | actives 72% (n = 5,600) | AID 651739, 2012;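 active = mean replicate inhibition above about 95% and at least 55% of replicates individually reaching it, limit read from the data; inconclusive = only one of the two criteria is met; inactive = neither criterion is met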
# T cruzi growth-3: inhibitors of intracellular T. cruzi replication, confirmation, NIH3T3 host cells, beta-gal parasites, cherry-pick, set 2. AID 651740, 2012. T. cruzi beta-gal in NIH3T3, GalScreen luminescence, 90 h. shares compounds with T cruzi growth-1. actives 21% (n = 5,600). inhibition, % at 2.09 µM;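 active = mean inhibition above about 95%, with at least 55% of replicates also reaching it, limit read from the data; inconclusive = meets just one of the two conditions; inactive = meets neither condition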;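 also: plate controls were neutral control median for no effect and positive control median for full effect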
# NIH3T3 tox: cytotoxicity in mouse NIH/3T3 fibroblasts, confirmation, cytotoxicity control for T. cruzi proliferation inhibitor project, cell-based, cherry-pick, single point; actives 14% (n = 5,600); AID 651742, 2012; shares compounds with T cruzi growth-1; cytotoxicity (signal decrease), % at 8.35 µM; NIH/3T3 viability, CellTiter-Glo ATP luminescence, 90 h;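 active = mean signal decrease across replicates above about 35% based on untreated-well scatter, with enough replicates individually passing, limit read from the data; inconclusive = no rule stated though some were filed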;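 also: 0% = median of neutral control wells and 100% = median of positive control wells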
# NIH3T3 tox 2: NIH/3T3 fibroblast cytotoxicity, confirmation, cytotoxicity control, cell-based, cherry-pick, single point, set 2. actives 56% (n = 5,600). NIH/3T3 viability, CellTiter-Glo ATP luminescence, 90 h. AID 651744, 2012. inhibition, % at 24.9 µM. shares compounds with T cruzi growth-1;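 active = mean loss of cell viability signal at or above a set limit, and enough replicates individually reaching it; inconclusive = meets only the mean limit or only the replicate share; inactive = meets neither condition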;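 also: 0% = median of neutral control wells and 100% = median of positive control wells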
# * marks the source's active call; other numbers are inactive results; u = inconclusive; x = not tested or not shown. A selection: hits, their analogues and other compounds. The true share with any hit is near 6.8%.
SMILES,Pf Dd2 growth,T cruzi growth-1,C diff growth,T cruzi growth-2,T cruzi growth-3,NIH3T3 tox,NIH3T3 tox 2
CN1c2ccc(-c3cccc(C#N)c3)cc2[C@@H]2[C@@H](CCN2S(=O)(=O)c2ccccc2)[C@H]1CO,-5,97*,9,98*,109*,52*,76*
C[C@@H]1CN([C@H](C)CO)C(=O)c2cc(NS(C)(=O)=O)ccc2O[C@@H](C)CCCCO[C@@H]1CN(C)S(=O)(=O)c1cn(C)cn1,21,-65,3,x,x,x,x
CC(C)CC#Cc1ccc2c(c1)O[C@@H](CN(C)C(=O)NC(C)C)[C@@H](C)CN([C@H](C)CO)S2(=O)=O,-25,51,x,x,x,x,x
C[C@@H]1CCCCO[C@@H](CN(C)Cc2ccccc2)[C@H](C)CN([C@H](C)CO)C(=O)c2cc(NC(=O)Cc3ccccc3)ccc2O1,-66,x,-1,x,x,x,x
C[C@@H]1CN([C@@H](C)CO)S(=O)(=O)c2ccc(C#CC3CCCC3)cc2O[C@@H]1CN(C)S(C)(=O)=O,13,u,x,84,47,10,67*
O=C(C[C@@H]1C[C@H]2c3cc(NC(=O)NC4CCCCC4)ccc3O[C@H]2[C@@H](CO)O1)NC1CCCCC1,-16,x,-1,x,x,x,x
C[C@H]1CN([C@@H](C)CO)S(=O)(=O)c2ccc(-c3cccc(F)c3)cc2O[C@H]1CN(C)S(=O)(=O)c1ccccc1,-63,119*,-4,99*,106*,42*,62*
N#C[C@H]1[C@@H](c2ccc(C#Cc3ccccc3F)cc2)[C@H](CO)N1C(=O)C1CC1,-35,95,-16,x,x,x,x
CC1C=NC(S(=O)(=O)N2CC[C@H]3[C@@H](CO)N(C)c4ccc(-c5cccc(F)c5)cc4[C@H]32)=N1 (some centres undefined),-9,89,-13,x,x,x,x
O=C(c1ccncc1)N1C[C@H]2[C@@H](c3ccccc31)[C@@H](CO)N2C(=O)Nc1cccc(F)c1,-15,21,4,x,x,x,x
O=C(c1ccncc1)N1CC[C@@H]2[C@H]1c1cc(-c3ccccc3)ccc1N[C@@H]2CO,5,94,-13,x,x,x,x
C[C@H](CO)N1C[C@H](C)[C@H](CN(C)C(=O)Cc2ccccc2)OCCCC[C@H](C)Oc2ccc(N(C)C)cc2C1=O,-39,104*,0,u,25,-10,-23
CCC(=O)Nc1ccc2c(c1)OC[C@H](C)N(Cc1ccccc1C(=O)O)C[C@H](C)[C@@H](OC)CN(C)C2=O,29,x,4,x,x,x,x
CC(C)C#Cc1ccc([C@H]2[C@@H](CO)N3CCCCN(C(=O)NC(C)C)C[C@H]23)cc1,-3,102*,-12,111*,87,0,49*
COc1ccc(NC(=O)Nc2cccc3c2O[C@H](CN(C)C(=O)Nc2ccc(F)cc2)[C@H](C)CN([C@@H](C)CO)C3=O)cc1,-13,x,2,x,x,x,x
CC(C)NC(=O)NCC[C@@H]1CC[C@@H](NC(=O)Nc2ccccc2)[C@@H](CO)O1,-1,61,x,x,x,x,x
C[C@@H]1CN([C@@H](C)CO)C(=O)Cc2cc(N(C)C)ccc2O[C@H]1CN(C)Cc1ccc(C(=O)Nc2ccccc2N)cc1,-59,96*,1,106*,u,41*,82*
COc1ccc2c3c([nH]c2c1)[C@H](CO)N(C(=O)c1ccncc1)CC31CCN(C)CC1,26,x,x,x,x,x,x
Cc1noc(C)c1NC(=O)Nc1ccc2c(c1)C(=O)N(C)[C@@H]1CC[C@@H](CC(=O)N[C@H]3CCN(Cc4ccccc4)C3)O[C@H]1CO2,8,102*,-5,17,-25,-1,-1
C[C@H]1CCCCO[C@@H](CN(C)C(=O)Nc2ccccc2)[C@@H](C)CN([C@@H](C)CO)C(=O)c2cc(NC(=O)Nc3ccc(C(F)(F)F)cc3)ccc2O1,-15,x,-9,x,x,x,x
C[C@H]1CN([C@@H](C)CO)C(=O)c2c(c3ccccc3n2C)-c2ccccc2CO[C@H]1CN(C)C(=O)Nc1ccnc(N2CCOCC2)c1,-55,x,-12,x,x,x,x
C[C@@H]1CN([C@@H](C)CO)C(=O)Cc2cc(NC(=O)Cc3ccccc3)ccc2O[C@@H]1CN(C)Cc1ccc(C(=O)Nc2ccccc2N)cc1,-81*,102*,6,106*,80,31,39*
O=C(C[C@H]1CC[C@H]2[C@@H](COC[C@@H](O)CN2CC2CCCCC2)O1)NCc1ccc(F)cc1,x,-1,15,x,x,x,x
C[C@H](C(=O)N(C)C[C@H]1OCc2ccccc2-c2c(n(C)c3ccccc23)C(=O)N([C@@H](C)CO)C[C@@H]1C)c1ccccc1,-69,x,5,x,x,x,x
Cc1ccc(S(=O)(=O)N(C)C[C@H]2Oc3ccc(NC(=O)c4ccncc4)cc3C(=O)N([C@H](C)CO)C[C@H]2C)cc1,23,-17,-2,x,x,x,x
SMILES,Pf Dd2 growth,T cruzi growth-1,C diff growth,T cruzi growth-2,T cruzi growth-3,NIH3T3 tox,NIH3T3 tox 2
C[C@@H]1CCCCO[C@H](CN(C)Cc2ccc3c(c2)OCO3)[C@H](C)CN([C@H](C)CO)C(=O)c2cc(NS(=O)(=O)c3ccc(F)cc3)ccc2O1,-63,86,x,x,x,x,x
C[C@H]1CN([C@@H](C)CO)C(=O)c2cccc(NC(=O)c3nc4ccccc4s3)c2O[C@@H]1CN(C)Cc1ccc(C(=O)Nc2ccccc2N)cc1,-89*,106*,x,107*,92,11,u
COc1ccc(NC(=O)Nc2ccc3c(c2)C(=O)N([C@@H](C)CO)C[C@@H](C)[C@H](CN(C)C(=O)Cc2ccccc2)OCCCC[C@H](C)O3)cc1,-9,12,7,x,x,x,x
O=C(c1ccc2c(c1)OCO2)N1CC[C@H]2[C@H](CO)Nc3ccc(-c4ccc(F)cc4)cc3[C@H]21,-11,0,0,x,x,x,x
CC(=O)N1CC2(C1)[C@H](c1ccccc1)[C@@H](CO)N2S(=O)(=O)c1ccccc1,-15,x,-2,x,x,x,x
O=C(NCC[C@H]1CC[C@@H](NC(=O)C2CCC2)[C@@H](CO)O1)Nc1ccc(Cl)cc1,4,x,-2,x,x,x,x
C[C@@H]1CCCCO[C@@H](CN(C)C(=O)c2ccccc2)[C@@H](C)CN([C@H](C)CO)C(=O)c2cc(NC(=O)Nc3ccc(C(F)(F)F)cc3)ccc2O1,2,117,-10,x,x,x,x
COc1ccccc1-c1ccc([C@H]2[C@H](C#N)N(C(=O)C3CCC3)[C@H]2CO)cc1,-28,15,7,x,x,x,x
CNC(=O)C[C@@H]1CC[C@@H]2[C@@H](COc3ccc(NC(=O)Nc4ccc(Cl)cc4)cc3C(=O)N2C)O1,5,8,0,x,x,x,x

# Screens (PubChem BioAssay)
